# Measured values taken from publication PMC4336329 (PLoS ONE, 2015).
# Screen size: about 310,000 compounds; about 14,000 (4.5%) showed an effect of 50% or more. The effect is printed as a negative number. What follows is part of a selection rich in strong results, with near analogues and random picks from the rest.
# Biological target: human ether-à-go-go-related gene (hERG) potassium channel (human, UniProt Q12809)
# Assay: primary screen, population patch clamp on CHO cells stably expressing hERG; higher = less effect of the substance
# 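Also: peak tail current of the secondary pulse compared with the same well before compound.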
# human ether-à-go-go-related gene (hERG) potassium channel, sequence (Q12809 whole entry, looked up): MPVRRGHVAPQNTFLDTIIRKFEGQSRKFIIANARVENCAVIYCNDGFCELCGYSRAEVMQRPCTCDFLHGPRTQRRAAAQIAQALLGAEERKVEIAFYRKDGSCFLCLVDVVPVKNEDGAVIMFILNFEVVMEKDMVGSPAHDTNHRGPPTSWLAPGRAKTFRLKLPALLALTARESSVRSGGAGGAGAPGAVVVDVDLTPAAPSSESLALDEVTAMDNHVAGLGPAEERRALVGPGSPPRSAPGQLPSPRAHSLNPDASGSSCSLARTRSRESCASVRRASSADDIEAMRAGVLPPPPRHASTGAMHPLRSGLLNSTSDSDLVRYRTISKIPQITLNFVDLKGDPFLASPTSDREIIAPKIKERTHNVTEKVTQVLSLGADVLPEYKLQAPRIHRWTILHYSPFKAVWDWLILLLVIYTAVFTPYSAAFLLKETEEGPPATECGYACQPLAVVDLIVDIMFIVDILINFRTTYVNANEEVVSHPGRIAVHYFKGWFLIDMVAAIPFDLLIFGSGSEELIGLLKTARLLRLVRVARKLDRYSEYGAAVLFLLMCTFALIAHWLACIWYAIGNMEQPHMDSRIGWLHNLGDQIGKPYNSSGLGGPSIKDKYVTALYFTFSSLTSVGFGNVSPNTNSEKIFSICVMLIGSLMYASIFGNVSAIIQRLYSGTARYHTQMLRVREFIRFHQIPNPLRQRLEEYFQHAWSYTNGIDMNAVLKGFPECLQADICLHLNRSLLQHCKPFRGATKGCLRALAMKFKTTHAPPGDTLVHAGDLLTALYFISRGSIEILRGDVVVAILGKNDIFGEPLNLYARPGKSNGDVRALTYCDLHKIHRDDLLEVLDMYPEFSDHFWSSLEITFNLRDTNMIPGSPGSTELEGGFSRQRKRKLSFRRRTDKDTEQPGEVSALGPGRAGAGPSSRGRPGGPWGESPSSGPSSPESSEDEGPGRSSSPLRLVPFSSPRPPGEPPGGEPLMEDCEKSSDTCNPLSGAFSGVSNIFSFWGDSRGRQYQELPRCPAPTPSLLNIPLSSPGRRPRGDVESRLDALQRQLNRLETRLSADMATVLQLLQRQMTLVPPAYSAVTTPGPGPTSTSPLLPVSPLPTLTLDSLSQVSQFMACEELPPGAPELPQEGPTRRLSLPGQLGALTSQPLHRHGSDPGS
row,SMILES,"hERG current change (%, negative = inhibition) at 10uM [%]"
1,Nc1cc(N2CCCCC2)c(Cl)cc1[N+](=O)[O-],-10.8
2,O=C1CSc2ccccc2N1Cc1ccc(F)cc1,-38.4
3,COC(=O)c1sc(N)c(C(=O)OC)c1CSc1nnc(-c2ccccc2Cl)n1C,-24.5
4,O=C(CSC1=Nc2ccccc2C2=NC(c3ccccc3)C(=O)N12)NC1CCCCC1 (stereo not drawn),-20.1
5,CC(C)CCNC(=O)CN(Cc1ccccc1)C(=O)CCC(=O)Nc1ccccn1,-19.7
6,CCCCCCn1c(N2CCC(C(N)=O)CC2)nc2c1c(=O)n(C)c(=O)n2C,-56.4
7,Cl.O=C(C1CCN(S(=O)(=O)c2cccs2)CC1)N1CCN(Cc2ccccc2)CC1,3.79
8,O=C(Nc1ccc(C(=O)N2CCC(O)(c3ccc(Cl)c(C(F)(F)F)c3)CC2)cc1)c1ccc(Br)o1,8.21
9,Brc1ccccc1OCCCN1CCCCCC1.O=C(O)C(=O)O,-72.6
10,O=C(Cc1ccc(Cl)cc1)Nc1ccc(N2CCCC2)cc1,17.3
11,CCOc1ccc(OCC(O)CNC2CCN(Cc3ccccc3)CC2)cc1.O=C(O)C(=O)O (stereo not drawn),-62.8
12,NC(=O)c1ccc(NC(=O)CN2CCN(C(=O)c3ccco3)CC2)cc1,-3.09
13,O=C(NC1CCCCC1)C12CC3CC(C1)CC(n1cncn1)(C3)C2,0.934
14,Cc1cccc(C)c1NC(=O)COC(=O)c1cc(=O)c2ccccc2o1,5.2
15,c1ccc(OCCN2CCN(Cc3nc(-c4ccc5c(c4)OCO5)no3)CC2)cc1,-51.5
16,O=C(Nc1nnc(C2=COCCO2)o1)c1cccc(F)c1,16.7
17,O=C(CCCn1c(SCC(=O)NCC2CCCO2)nc2ccccc2c1=O)NCc1ccccc1 (stereo not drawn),-29.6
18,COc1ccc(/C=C/C(=O)Nc2ccccc2C(=O)NCC(c2ccc(OC)cc2)N(C)C)cc1 (stereo not drawn),-49.6
19,CC(=O)Nc1ccc(S(=O)(=O)N2CCCC(C(=O)N3CCN(c4ccccc4)CC3)C2)cc1 (stereo not drawn),-50.9
20,CCc1ccc(NC(=O)c2cccc(NC3=NC4CS(=O)(=O)CC4S3)c2)cc1 (stereo not drawn),18
21,Cc1ccc(N2CC(C(=O)N3CCC(c4nc5ccccc5[nH]4)CC3)CC2=O)cc1C (stereo not drawn),-46.2
22,O=C(c1cc(-c2ccc(Cl)s2)nc2ccccc12)N1CCCC1,4.92
23,COCCCNC(=O)Cc1c(C)c2c(cc(C)c3c(C(C)(C)C)coc32)oc1=O,-32.3
24,O=C(Nc1cccc(S(=O)(=O)N2CCOCC2)c1)C1CCCC1,-4.03
25,NC(=O)c1cccnc1Nc1cccc(F)c1,-4.36
26,COc1cc(CNCCCN2CCOCC2)ccc1OCC(=O)Nc1cccc(C(F)(F)F)c1.Cl,-56.6
27,O=C(CSc1nc2cc(Cl)c(Cl)cc2[nH]1)c1ccc2c(c1)OCO2,7.8
28,COc1ccc(Cc2nc3ccccc3n2CC(=O)N/N=C/c2ccc(O)cc2)cc1OC,0.975
29,COc1ccc(C(=O)Nc2ccc(NC(=O)c3cccs3)cc2)cc1[N+](=O)[O-],5.49
30,Cc1cccc(NC(=S)NCCN(C2CCCCC2)C2CCCC2)c1,-70.3
